Sampled rows, rich in hits. Any-hit rate of the full collection: about 2.7%.
CHT inh = human CHT choline transport inhibition | Q9GZV3 | CHT-expressing cells, membrane potential dye, choline response; active compounds read low | B-score at 10 µM | 0.86% of 310,000 active | AID 488975;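 active = B-score over 3 SD under the library average, and starting fluorescence ratio not unusually high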;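 note: choline stimulus applied at its EC90 after an EC20 pre-addition; B-score computed on integrated fluorescence ratio after choline addition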
ANO1 block = mouse TMEM16A channel inhibition, primary screen; HEK293 TMEM16A/YFP iodide influx fluorescence, ionomycin; normalized B-score (activity score, 25-100; higher = stronger inhibition) at 10 µM; 1.2% of 310,000 active; AID 588511;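 active = ratio plate-corrected score three or more library SD toward inhibition, starting fluorescence score within five deviations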;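 note: score derived from kinetic fluorescence span divided by baseline fluorescence per well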
CHT allo act = allosterically activates the human high affinity choline transporter; 0.49% of 310,000 active; Q9GZV3; B-score at 10 µM; CHT-expressing cells, membrane potential dye, choline EC20; active compounds read high; LV-AA mutant CHT in HEK293 cells;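 active = initial fluorescence not abnormally high and integrated response B-score, plate-corrected, over 3 SD above library mean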
IDE cell inh = inhibitors of human insulin-degrading enzyme in cells. P14735. HEK cells, FAbetaB cleavage, fluorescence polarization. inhibition, % at 5.59 µM. 0.41% of 320,000 active;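 active = percent inhibition above the average of all tested compounds plus 3 SD, set per screening campaign, cut at about 16% in these data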;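 note: IDE supplied by intact live HEK cells; FP after avidin binding of uncleaved biotin substrate so inhibition keeps polarization high; 0% = DMSO wells and 100% = 60 µM reference IDE inhibitor Ii1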
Target sequence (P14735 whole entry, looked up): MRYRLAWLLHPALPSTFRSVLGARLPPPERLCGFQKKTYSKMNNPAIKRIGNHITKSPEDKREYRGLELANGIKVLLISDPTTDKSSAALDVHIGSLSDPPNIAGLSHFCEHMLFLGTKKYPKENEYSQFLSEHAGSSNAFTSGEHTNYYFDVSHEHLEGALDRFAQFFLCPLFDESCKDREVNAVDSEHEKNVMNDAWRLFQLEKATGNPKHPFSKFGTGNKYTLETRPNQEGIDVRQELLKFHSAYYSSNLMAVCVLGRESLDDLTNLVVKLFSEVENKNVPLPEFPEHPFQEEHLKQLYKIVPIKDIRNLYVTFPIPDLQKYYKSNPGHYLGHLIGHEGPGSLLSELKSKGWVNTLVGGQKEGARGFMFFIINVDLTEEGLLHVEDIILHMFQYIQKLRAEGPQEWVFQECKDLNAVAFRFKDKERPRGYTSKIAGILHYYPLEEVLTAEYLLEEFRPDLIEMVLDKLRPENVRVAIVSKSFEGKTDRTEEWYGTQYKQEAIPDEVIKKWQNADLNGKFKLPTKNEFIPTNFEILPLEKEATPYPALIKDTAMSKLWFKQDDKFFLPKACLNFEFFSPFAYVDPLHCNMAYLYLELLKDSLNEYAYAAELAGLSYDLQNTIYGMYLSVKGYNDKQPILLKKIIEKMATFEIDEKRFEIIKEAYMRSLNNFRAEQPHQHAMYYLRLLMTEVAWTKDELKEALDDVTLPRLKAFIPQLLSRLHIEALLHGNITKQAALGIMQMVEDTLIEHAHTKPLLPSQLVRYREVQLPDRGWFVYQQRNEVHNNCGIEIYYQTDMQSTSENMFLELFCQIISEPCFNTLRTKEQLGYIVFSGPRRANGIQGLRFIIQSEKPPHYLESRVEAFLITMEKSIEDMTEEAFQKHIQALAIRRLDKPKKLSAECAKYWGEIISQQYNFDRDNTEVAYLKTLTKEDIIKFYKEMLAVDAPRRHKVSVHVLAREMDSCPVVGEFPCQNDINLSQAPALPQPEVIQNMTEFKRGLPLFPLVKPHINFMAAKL
ANO1 activ = mouse TMEM16A channel activation, primary screen. 0.3% of 340,000 active. AID 623877. B-score at 10 µM. HEK293 TMEM16A/YFP-H148Q/I152L, iodide quench fluorescence; active compounds read low. Q8BHY3;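 active = fluorescence-ratio B-score plate-corrected deviation score at least 3 library SD below zero, with starting fluorescence score within 5 deviations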;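 note: channel opened by trigger with iodide after compound preincubation; score built on the fluorescence ratio of max minus min over baseline; more negative score means more quench and so TMEM16A activation or potentiation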
IDE act = boosts human insulin-degrading enzyme activity in HEK cells; P14735; FAbeta-B cleavage, fluorescence polarization; 0% vehicle, 100% cell-free pure enzyme wells; activation, % at 5.96 µM; 0.073% of 340,000 active;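 active = activation above the mean of all tested compounds plus 3 SD, set per screening campaign, cut at about 17% in these data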
TMEM16A reconf = reconfirmed blocker of mouse TMEM16A calcium-activated chloride channel | HEK293 TMEM16A/YFP-H148Q, iodide quench fluorescence; ionomycin added to raise cell calcium | 39% of 2,300 active | inhibition, % at 10 µM | shares compounds with ANO1 block;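 active = mean duplicate percent inhibition, scaled so buffer wells are 0 and the reference blocker 100, over three buffer SD above buffer mean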
TMEM16A Ca cntr = calcium mobilization counter-screen hit for TMEM16A inhibitor series | TMEM16A/YFP HEK293, Fluo4 calcium mobilization | calcium response (% of ionomycin), % at 10 µM | 2% of 2,300 active | shares compounds with ANO1 block | AID 652231;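 active = duplicate-averaged calcium signal over 20% of the ionomycin maximum, relative to buffer baseline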;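 note: each well's signal is peak minus trough fluorescence divided by its pre-addition baseline; 0% = buffer wells and 100% = ionomycin wells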
Parental YFP cnt = parental YFP-HEK293 iodide quench counter-screen activity | YFP ratio F(max-min)/F0 at 10 µM | shares compounds with ANO1 block | 2,300 tested, under 10 active | AID 652233 | ionomycin;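 active = yellow fluorescent protein signal ratio exceeding the buffer control mean by over 5 SD of those controls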;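 note: ratio is mean of duplicate wells from kinetic YFP trace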
ClC-1 rat inh = rat ClC-1 inhibition, TMEM16A specificity screen. shares compounds with ANO1 block. CHO ClC-1-YFP, iodide influx fluorescence quench; iodide control reads 0, buffer control 100. ratio percent, % at 10 µM. 2,300 tested, under 10 active. AID 652236;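 active = duplicate-mean ratio percent above the mean of iodide-only control wells, which defines zero, plus 5 of their SD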;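 note: higher percent means stronger block of ClC-1 iodide influx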
Active calls of the source: *.

For CCOC(=O)c1c(NS(=O)(=O)c2ccc(Br)cc2)sc2c1CCC2 the results were CHT inh inactive, ANO1 block 100*, CHT allo act inactive, IDE cell inh 0, ANO1 activ inactive, IDE act -4, TMEM16A reconf 70%*, TMEM16A Ca cntr inactive, Parental YFP cnt -0.9 and ClC-1 rat inh -6.
`N#C/C(=C\c1ccc(O)c(O)c1)C(=O)NCCc1ccccc1` gave CHT inh inactive, ANO1 block inactive, CHT allo act inactive, IDE cell inh 16, ANO1 activ inactive and IDE act -13.
`O=C(Nc1nnc(-c2cccs2)o1)c1cccc(C(F)(F)F)c1` gave CHT inh inactive, ANO1 block 25*, CHT allo act inactive, IDE cell inh 3, ANO1 activ inactive, IDE act 8, TMEM16A reconf inactive, TMEM16A Ca cntr 26%*, Parental YFP cnt -0.87 and ClC-1 rat inh -22.
Screening CCc1ccccc1NC(=O)CN1CCN(CC(=O)Nc2cc(C)ccc2OC)CC1 returned CHT inh inactive, ANO1 block inactive, CHT allo act inactive, IDE cell inh -2, ANO1 activ inactive and IDE act 9.
CC12CCC(=O)N1C(C(=O)N1CCN(c3cccc(Cl)c3)CC1)CS2 (centres undefined) was read as IDE cell inh 2, ANO1 activ inactive and IDE act 0.
Screening Cc1ccc(S(=O)(=O)Cc2ccc(C(=O)OCc3ccccc3)cc2)cc1 returned CHT inh inactive, ANO1 block 25*, CHT allo act inactive, IDE cell inh 6, ANO1 activ inactive, IDE act 5, TMEM16A reconf 44%*, TMEM16A Ca cntr inactive, Parental YFP cnt -0.88 and ClC-1 rat inh -14.
For COc1ccc(Nc2cc(C)nc(NCc3ccccc3)n2)cc1 the results were CHT inh inactive, ANO1 block inactive, CHT allo act inactive, IDE cell inh -2 and ANO1 activ inactive.
Screening O=[N+]([O-])c1ccc(O)c(-c2nc(-c3ccccc3)c(-c3cccs3)[nH]2)c1 returned CHT inh inactive, ANO1 block 25*, CHT allo act inactive, IDE cell inh 0, ANO1 activ inactive, IDE act -2, TMEM16A reconf 67%*, TMEM16A Ca cntr inactive, Parental YFP cnt -0.9 and ClC-1 rat inh -10.
Screening CCOC(=O)CC1C(=O)NCCN1C(=O)c1ccc(C)cc1 (centres undefined) returned CHT inh inactive, ANO1 block inactive, CHT allo act inactive, IDE cell inh -3, ANO1 activ inactive and IDE act 0.
`CCOC(=O)N1CCN(c2ccc(C(=O)c3ccccc3)cc2F)CC1` gave CHT inh inactive, ANO1 block 100*, CHT allo act inactive, IDE cell inh 3, ANO1 activ inactive, IDE act 2, TMEM16A reconf 23%*, TMEM16A Ca cntr inactive, Parental YFP cnt -1.1 and ClC-1 rat inh -9.
For COc1ccc(C(=O)CSc2nc(C)cc(C)n2)cc1C the results were CHT inh inactive, ANO1 block inactive, CHT allo act inactive, IDE cell inh 1, ANO1 activ inactive and IDE act 2.
Screening Cc1ccc(C(=O)Nc2nc(=O)n(C(=O)C3CC3)s2)cc1 returned CHT inh inactive, ANO1 block inactive, CHT allo act inactive, IDE cell inh -3, ANO1 activ inactive and IDE act -3.
`NC(=O)c1ccsc1NC(=O)COC(=O)Cc1cccc2ccccc12` gave CHT inh inactive, ANO1 block 25*, CHT allo act inactive, IDE cell inh 2, ANO1 activ inactive, IDE act 1, TMEM16A reconf 45%*, TMEM16A Ca cntr inactive, Parental YFP cnt -0.72 and ClC-1 rat inh -12.
`COc1ccc(N2CCN(C(=O)CCS(=O)(=O)c3ccc4c(c3)CCN4C(=O)C3CC3)CC2)cc1` gave CHT inh inactive, ANO1 block inactive, CHT allo act inactive, IDE cell inh 7, ANO1 activ inactive and IDE act 5.
Screening Cc1ccc(NC(=O)CN(C)C(=O)c2ccc(NS(=O)(=O)c3cccc([N+](=O)[O-])c3)cc2)cc1 returned IDE cell inh 2, ANO1 activ inactive and IDE act 4.
Screening COc1cc(C)c(S(=O)(=O)Nc2ccccc2F)cc1C returned CHT inh inactive, ANO1 block inactive, CHT allo act inactive, IDE cell inh 5, ANO1 activ inactive and IDE act 0.
Screening Cc1nn(-c2ccccc2)c(C)c1/C=N\N1CCN(c2ccc(Cl)cc2)CC1 returned CHT inh inactive, ANO1 block 25*, CHT allo act inactive, IDE cell inh 4, ANO1 activ inactive, IDE act -6, TMEM16A reconf inactive, TMEM16A Ca cntr inactive, Parental YFP cnt -1.1 and ClC-1 rat inh -10.
For COc1ccccc1OCCn1ccnc1 the results were CHT inh inactive, ANO1 block inactive, CHT allo act inactive, IDE cell inh 0, ANO1 activ inactive and IDE act 1.
Screening Oc1ccccc1-c1nc(NCc2ccco2)c2ccccc2n1 returned CHT inh inactive, ANO1 block inactive, CHT allo act inactive, IDE cell inh 3, ANO1 activ inactive and IDE act 3.

From PubChem BioAssay
